# Source: the antibiotic and cytotoxicity screens of Wong et al. (2023)
# Out of some 39,000 compounds screened, about 1,500 (3.8%) were called active. The full list was thinned out, with actives kept by preference.
# System: HSkMC (human skeletal muscle cells)
# Test: cytotoxicity call (relative viability < 0.9)
# Conditions: 10 µM
row,Compound,cytotoxicity call
1,C/C=C/c1ccc2c(c1)O[C@@H](CN(C)S(=O)(=O)c1ccc(C)cc1)[C@@H](C)CN([C@@H](C)CO)S2(=O)=O,inactive
2,COc1ccc(S(=O)(=O)N(C)C[C@H]2Oc3ccc(N(C)C)cc3CC(=O)N([C@@H](C)CO)C[C@@H]2C)cc1,inactive
3,O=C1O[C@@H](c2ccccc2)[C@@H](c2ccccc2)N2[C@@H](c3ccc(O)cc3)[C@]3(C(=O)Nc4ccc(C#CC5(O)CCCCCC5)cc43)[C@@H](C(=O)N3CCCCCCC3)[C@H]12,inactive
4,C[C@@H]1CN([C@@H](C)CO)C(=O)c2cc(NC(=O)CCCN(C)C)ccc2O[C@@H](C)CCCCO[C@@H]1CN(C)CC1CCCCC1,inactive
5,C[C@@H]1CN([C@@H](C)CO)C(=O)Cc2cc(NS(C)(=O)=O)ccc2O[C@H]1CN(C)S(=O)(=O)c1ccc(F)cc1,inactive
6,C[C@@H]1CN([C@H](C)CO)C(=O)c2ccccc2-c2ccccc2CO[C@@H]1CN(C)C(=O)Nc1cccc(C(F)(F)F)c1,inactive
7,C[C@@H]1CN([C@H](C)CO)C(=O)c2cc(C3=CCCC3)cnc2O[C@@H]1CN(C)C(=O)c1ccc2c(c1)OCO2,inactive
8,COc1ccc(CN(C)C[C@H]2OCCCC[C@H](C)Oc3ccc(NS(=O)(=O)c4cccs4)cc3C(=O)N([C@@H](C)CO)C[C@@H]2C)cc1,inactive
9,COc1ccc(S(=O)(=O)N2C[C@H](O)COC[C@@H]3O[C@@H](CC(=O)N[C@H]4CCN(Cc5ccccc5)C4)CC[C@H]32)cc1,inactive
10,COc1cccc(C(=O)Nc2ccc3c(c2)C(=O)N(C)[C@@H]2CC[C@H](CC(=O)NCCCN4CCOCC4)O[C@H]2CO3)c1,inactive
11,CCCCn1c(-c2ccccc2)nc(-c2ccccc2)c1CN(Cc1ccc2c(c1)OCO2)Cc1ccc2c(c1)OCO2,inactive
12,C[C@@H]1CN([C@@H](C)CO)C(=O)c2cc(NC(=O)Nc3cccc4ccccc34)ccc2O[C@@H]1CN(C)C(=O)Nc1ccc(F)cc1,inactive
13,C[C@@H]1CN([C@H](C)CO)C(=O)CCCn2cc(nn2)CO[C@H]1CN(C)C(=O)Nc1ccc(N2CCN(C)CC2)cc1,inactive
14,CNC(=O)c1c(F)cccc1Nc1nc(Nc2cc3c(cc2OC)CCN3C(=O)CN(C)C)nc2[nH]ccc12,active
15,C[C@H](CO)N1C[C@H](C)[C@@H](CN(C)C(=O)Nc2ccc(C(F)(F)F)cc2)Oc2ccc(NC(=O)Nc3ccc(F)cc3)cc2C1=O,inactive
16,C[C@@H]1CN([C@H](C)CO)C(=O)Cc2cc(NS(=O)(=O)c3cccs3)ccc2O[C@@H]1CN(C)Cc1ccc(Cl)c(Cl)c1,active
17,C[C@@H]1CCCCO[C@H](CN(C)C(=O)Nc2ccc(C(F)(F)F)cc2)[C@@H](C)CN([C@H](C)CO)C(=O)c2cc(NS(=O)(=O)c3ccccc3)ccc2O1,inactive
18,Cl.N=C(N)NC(=N)N1CCOCC1,inactive
19,C[C@H]1CN([C@@H](C)CO)C(=O)c2cc(NC(=O)NC3CCCCC3)ccc2O[C@H]1CN(C)Cc1ccc(C(=O)Nc2ccccc2N)cc1,inactive
20,C[C@@H]1CN([C@H](C)CO)C(=O)c2cc(NC(=O)Nc3ccccc3)ccc2O[C@@H]1CN(C)C(=O)Nc1ccc(C(F)(F)F)cc1,inactive
21,C[C@H](CO)N1C[C@H](C)[C@@H](CN(C)C(=O)Nc2ccc3c(c2)OCO3)Oc2c(NC(=O)Nc3ccc(C(F)(F)F)cc3)cccc2C1=O,active
22,C[C@H](CO)N1C[C@H](C)[C@@H](CN(C)Cc2ccc(C(=O)Nc3ccccc3N)cc2)Oc2ccc(NC(=O)CCN3CCOCC3)cc2CC1=O,inactive
23,C[C@@H]1CN([C@H](C)CO)C(=O)c2cccc(NC(=O)Nc3ccc4c(c3)OCO4)c2O[C@H]1CN(C)Cc1ccc(-c2ccccc2)cc1,inactive
24,COc1ccc(NC(=O)Nc2ccc3c(c2)C(=O)N([C@H](C)CO)C[C@@H](C)[C@@H](CN(C)CC2CCCCC2)OCCCC[C@@H](C)O3)cc1,active

row,Compound,cytotoxicity call
1,C[C@]1(C(=O)NCC(F)(F)F)c2ccccc2C(=O)N(Cc2cc(C(F)(F)F)cc(C(F)(F)F)c2)[C@H]1c1ccc(CO)cc1,inactive
2,C[C@H]1CN([C@@H](C)CO)C(=O)CCCn2nncc2CO[C@@H]1CN(C)C(=O)Nc1ccc(N2CCCCC2)cc1,inactive
3,C[C@@H]1CN([C@H](C)CO)C(=O)Cc2cc(NS(=O)(=O)c3ccccc3)ccc2O[C@@H]1CN(C)Cc1ccc2c(c1)OCO2,inactive
4,C[C@@H]1CN([C@H](C)CO)C(=O)Cc2cc(NS(=O)(=O)c3ccc(Cl)cc3)ccc2O[C@@H]1CN(C)Cc1ccc(C(F)(F)F)cc1,active
5,COc1ccccc1-c1cccc(-c2nc(C(=O)NCc3ccncc3)cc3c2[C@@H](CCO)N([S@@](=O)C(C)(C)C)C3)c1,inactive
6,C[C@@H]1CCCCO[C@@H](CN(C)Cc2ccc(C(=O)Nc3ccccc3N)cc2)[C@@H](C)CN([C@H](C)CO)C(=O)c2cc(NC(=O)Nc3ccc(C(F)(F)F)cc3)ccc2O1,active
7,C[C@@H]1CN([C@@H](C)CO)C(=O)CCCn2nncc2CO[C@H]1CN(C)C(=O)Nc1cccc(Oc2ccccn2)c1,inactive
8,C[C@H]1CN([C@@H](C)CO)C(=O)c2cccc(NC(=O)c3ccc(-c4nccs4)cc3)c2O[C@@H]1CN(C)Cc1ccc(Cl)c(Cl)c1,active
9,C[C@H](CO)N1C[C@H](C)[C@@H](CN(C)Cc2ccc(C(=O)Nc3ccccc3N)cc2)Oc2ccc(NC(=O)Nc3ccc(C(F)(F)F)cc3)cc2C1=O,inactive
10,C[C@@H]1CN([C@@H](C)CO)C(=O)c2cc(NC(=O)Nc3ccc4c(c3)OCO4)ccc2O[C@@H](C)CCCCO[C@@H]1CN(C)S(=O)(=O)c1cccs1,inactive
11,Cc1ccc(S(=O)(=O)Nc2ccc3c(c2)C(=O)N([C@@H](C)CO)C[C@@H](C)[C@H](CN(C)C(=O)Nc2ccc(F)cc2)OCCCC[C@@H](C)O3)cc1,inactive
12,O=C(C[C@H]1C[C@H]2c3cc(NS(=O)(=O)c4ccc(F)cc4)ccc3O[C@H]2[C@H](CO)O1)NCc1ccc(Oc2ccccc2)cc1,inactive
13,COc1ccc(-c2cnc3c(c2)C(=O)N([C@H](C)CO)C[C@@H](C)[C@H](CN(C)C(=O)Cc2ccncc2)O3)cc1,inactive
14,COc1ccc(S(=O)(=O)Nc2cccc3c2O[C@@H](CN(C)S(=O)(=O)c2c(C)noc2C)[C@H](C)CN([C@H](C)CO)C3=O)cc1,inactive
15,CS(=O)(=O)N1CCN(Cc2cc3nc(-c4cccc5n[nH]cc45)nc(N4CCOCC4)c3s2)CC1,active
16,CCS(=O)(=O)Nc1ccc2c(c1)C(=O)N(C)[C@@H]1CC[C@@H](CC(=O)N[C@H]3CCN(Cc4ccccc4)C3)O[C@H]1CO2,inactive
17,C[C@@H]1CN([C@@H](C)CO)C(=O)c2cc(NC(=O)CCC(F)(F)F)ccc2O[C@@H](C)CCCCO[C@@H]1CN(C)C(=O)C1CCCCC1,inactive
18,CCCNc1nc(=O)c(C)n[nH]1,inactive
19,COC(=O)c1c(CC[C@@H](CO)NC(=O)N[C@H](Cn2cc(Cc3ccccc3)nn2)C(C)C)oc(C(C)=O)c1C(=O)OC,inactive
20,O=C(N[C@H](c1ccc(F)cc1)c1ccc2ccccc2n1)C1CCN(Cc2ccc3ccccc3n2)CC1,inactive
21,C[C@@H]1CN([C@H](C)CO)C(=O)c2cc(NC(=O)Nc3cccc4ccccc34)ccc2O[C@@H](C)CCCCO[C@H]1CN(C)Cc1ccc2c(c1)OCO2,inactive
22,NC(=O)CSc1ccccn1,inactive
23,C[C@@H]1CN([C@H](C)CO)C(=O)c2cc(C#C[C@@H](C)O)cnc2O[C@@H]1CN(C)C(=O)Nc1ccc(C(F)(F)F)cc1,inactive
24,C[C@H]1CN([C@@H](C)CO)S(=O)(=O)c2ccc(C#Cc3ccncc3)cc2O[C@H]1CN(C)C(=O)Nc1ccc2c(c1)OCO2,inactive

row,Compound,cytotoxicity call
1,C[C@@H]1CN([C@H](C)CO)C(=O)c2cc(NC(=O)Nc3ccc(F)cc3)ccc2O[C@@H]1CN(C)Cc1ccc(C(=O)Nc2ccccc2N)cc1,inactive
2,COCCOC(=O)N1C(=O)[C@@]2(c3cc(C#CC4=CCCCC4)ccc31)[C@H](C(=O)N1CCc3cc(OC)c(OC)cc3C1)[C@H]1C(=O)O[C@H](c3ccccc3)[C@H](c3ccccc3)N1[C@@H]2c1ccccc1OCCO,active
3,COc1ccc(NC(=O)Nc2cccc3c2O[C@H](CN(C)C(=O)Nc2ccc(C(F)(F)F)cc2)[C@@H](C)CN([C@@H](C)CO)C3=O)cc1,inactive
4,O=C(C[C@@H]1C=C[C@H](NC(=O)c2ccncc2)[C@@H](CO)O1)NCc1ccncn1,inactive
5,CO[C@H]1O[C@H](CO)[C@@H](OC(=O)Nc2ccccc2-c2ccccc2)[C@H](OC(=O)Nc2ccccc2)[C@@H]1OC(=O)Nc1ccccc1,inactive
6,C[C@H]1CN([C@@H](C)CO)C(=O)Cc2cc(NS(=O)(=O)c3ccc(Cl)cc3)ccc2O[C@H]1CN(C)Cc1ccc(Cl)c(Cl)c1,active
7,C[C@@H]1CN([C@@H](C)CO)C(=O)c2c(c3ccccc3n2C)-c2ccccc2CO[C@@H]1CN(C)C(=O)c1cc(Cl)cc(Cl)c1,inactive
8,CN1CCN(C(=O)C[C@@H]2CC[C@@H]3[C@H](COc4ccc(NC(=O)c5cscn5)cc4C(=O)N3C)O2)CC1,inactive
9,C=CCNC(=O)[C@H]1[C@@H]2C(=O)O[C@@H](c3ccccc3)[C@@H](c3ccccc3)N2[C@@H](c2ccc(O)cc2)[C@]12C(=O)Nc1ccc(C#Cc3ccc(OC)cc3)cc12,inactive
10,COc1ccccc1N1CCN(CC(O)COc2cccc3ccccc23)CC1 (stereo not given),inactive
11,Cc1ccc(S(=O)(=O)Nc2ccc3c(c2)C(=O)N([C@@H](C)CO)C[C@@H](C)[C@@H](CN(C)Cc2ccc(C(F)(F)F)cc2)O3)cc1,inactive
12,C[C@@H]1CN([C@@H](C)CO)S(=O)(=O)c2ccc(-c3cccnc3)cc2O[C@@H]1CN(C)C(=O)NC1CCCC1,inactive
13,C[C@H](CO)N1C[C@H](C)[C@@H](CN(C)S(C)(=O)=O)Oc2ccc(NC(=O)Nc3ccccc3)cc2CC1=O,inactive
14,C[C@H]1CN([C@@H](C)CO)C(=O)c2cccc(NC(=O)Nc3ccc(C(F)(F)F)cc3)c2O[C@H]1CN(C)C(=O)Nc1ccc(C(F)(F)F)cc1,inactive
15,COC(=O)c1ccc(C(=O)OC)nc1,active
16,C[C@H](CO)N1C[C@H](C)[C@H](CN(C)S(=O)(=O)c2ccc(Cl)cc2)OCCCC[C@H](C)Oc2ccc(NC(=O)c3ccncc3)cc2C1=O,inactive
17,C[C@H](CO)N1C[C@H](C)[C@H](CN(C)S(C)(=O)=O)Oc2ccc(NS(=O)(=O)c3ccc(F)cc3)cc2CC1=O,inactive
18,COc1ccc(S(=O)(=O)Nc2ccc3c(c2)C(=O)N([C@@H](C)CO)C[C@H](C)[C@@H](CN(C)C(=O)Nc2ccc(C(F)(F)F)cc2)OCCCC[C@@H](C)O3)cc1,inactive
19,C[C@@H]1CN([C@H](C)CO)C(=O)c2cc(NC(=O)CCN3CCOCC3)ccc2O[C@H]1CN(C)Cc1ccncc1,inactive
20,O=C(C[C@@H]1CC=CC[C@@H](Cc2ccc(F)cc2)C(=O)OC[C@H](Cc2c[nH]c3ccccc23)NC1=O)NCCO,inactive
21,C[C@@H]1CN([C@@H](C)CO)C(=O)Cc2cc(NC(=O)Nc3ccc(F)cc3)ccc2O[C@H]1CN(C)Cc1ccc(-c2ccccc2)cc1,inactive
22,C[C@@H]1CN([C@@H](C)CO)C(=O)c2cccc(NS(=O)(=O)c3ccc(F)cc3)c2O[C@@H]1CN(C)C(=O)Nc1ccc(C(F)(F)F)cc1,inactive
